Hits are enriched below; roughly 3.2% of the tested compounds scored in any of these assays.
GLP-1R inv ag = inverse agonists of human GLP-1 receptor. P43220. AID 624417. HEK293 GLP-1R CRE-luciferase, luminescence, 24 h; GLP-1R form is constitutively active. actives 1.6% (n = 410,000). Potency, µM (series often up to 38.3 µM), for the others: top-dose activity change, negative = inhibition, usual class: inhibitors; note: % is set by controls: 0 for no effect and ±100 for the full control effect; nearly all actives have a fitted effect of over 55% in size
Target sequence (P43220 whole entry, looked up): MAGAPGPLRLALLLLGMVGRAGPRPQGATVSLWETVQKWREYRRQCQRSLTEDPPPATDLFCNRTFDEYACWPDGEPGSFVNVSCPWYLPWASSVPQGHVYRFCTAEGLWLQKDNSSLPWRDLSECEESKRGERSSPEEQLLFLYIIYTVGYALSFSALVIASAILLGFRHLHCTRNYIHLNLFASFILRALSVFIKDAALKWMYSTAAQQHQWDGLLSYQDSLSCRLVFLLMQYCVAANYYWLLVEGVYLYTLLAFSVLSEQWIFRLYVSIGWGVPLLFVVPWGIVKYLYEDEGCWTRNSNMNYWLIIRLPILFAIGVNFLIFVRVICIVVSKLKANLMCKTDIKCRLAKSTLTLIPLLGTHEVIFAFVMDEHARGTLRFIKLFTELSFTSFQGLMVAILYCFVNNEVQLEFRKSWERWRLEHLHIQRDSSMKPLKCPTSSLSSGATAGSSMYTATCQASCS
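Inverse agonists were sought by their lowering of basal cAMP reporter luciferase output in HEK293 cells stably carrying constitutively active human GLP-1R, after 24 h compound treatment.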
GLP-1R agonist = activates the human GLP-1 receptor | AID 624172 | P43220 | actives 0.007% (n = 380,000) | HEK293 GLP-1R CRE-luciferase, luminescence, 4-6 h; cells express a hypersensitive GLP-1R form | Potency, µM (top dose mostly 45.6 µM), for the others: at the highest dose activation, most hits filed as activators; note: % of control where 0% means no effect
ClpP mod = qHTS Assay for Activators of ClpP; ATP-dependent Clp protease proteolytic subunit (Bacillus subtilis (strain 168)), P80244; purified B. subtilis ClpP, FRET peptide cleavage, 20 min; Potency, µM (top dose mostly 57.5 µM), inactives show at the top dose activity change, negative = active; actives 1.9% (n = 340,000); active = well fitted falling curve with a large enough effect; inconclusive = small, poorly fitted or top-dose-only effect; inactive = no such curve, though single readings can be large or run the other way; note: the source files actives as falling curves though it sought activators and does not explain the sign; nearly all actives have a fitted effect of over 65% in size
Target sequence (P80244 whole entry, looked up): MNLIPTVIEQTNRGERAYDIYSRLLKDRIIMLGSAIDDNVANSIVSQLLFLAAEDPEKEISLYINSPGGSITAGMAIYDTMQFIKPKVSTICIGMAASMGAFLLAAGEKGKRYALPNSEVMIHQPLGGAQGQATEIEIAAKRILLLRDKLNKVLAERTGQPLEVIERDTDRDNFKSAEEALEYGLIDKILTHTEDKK
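ClpP 10 microg/mL final, pH 8 Tris/KCl buffer with BSA, glycerol, Tween-20; compound pinned in; FRET-FV substrate; RT 20 min; Ex320/Em430; ΔFRET vs ADEP 5.8 microM, DMSO, no enzyme.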
GLP1R cytotox = cytotoxicity in counter-screen for GLP-1R inverse agonists | actives 0.13% (n = 410,000) | HEK293 cAMP-luciferase reporter cells, luminescence, 24 h | Potency, µM (doses to about 38.3 µM), inactives show at the highest dose activity change, negative = inhibition, most hits filed as inhibitors;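 note: loss of luciferase light is scored as toxicity; % is set by controls: 0 for no effect and ±100 for the full control effect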
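A 23 nL compound transfer followed 12 hours of cell culture at 37 deg C; exposure then lasted 24 hr. Luciferase assay detection reagent was dispensed and plates read for luminescence after a 12 min room-temperature wait.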
Starred values were filed as active, the others as inactive; ? = inconclusive; / = no result shown; ! = not confirmed by another sample; [ ] = remark or other dose. Unless noted, calls come from the whole dose curve; as a rule, active = well fitted curve in the direction sought with a large enough effect; inconclusive = small, poorly fitted or top-dose-only effect, or another doubt; inactive = no such curve, though single readings can be large; an effect the other way counts as inactive or inconclusive. Potency is the fitted concentration of half-maximal effect.

SMILES | GLP-1R inv ag | GLP-1R agonist | ClpP mod | GLP1R cytotox
COc1ccc(CC(NC(C)=O)C(=O)NC2CCN(c3nc(C)cc(C)c3C#N)CC2)c(OC)c1 (centres undefined) | 11% | -4% | 13µM* | -15%
Cc1sc2ccccc2[n+]1C | / | / | -2% | /
Cc1c(C(=O)Nc2ccc(F)cc2F)sc2nc3n(c(=O)c12)N=C(c1ccccc1)CS3 | 6% | / | 0% | -3%
COc1ccc(-c2nc(CSc3nnc(C)n4c3cc3occc34)c(C)o2)cc1OC | 41% | / | ? | -2%
CCC(O)c1cnc(OCc2ccccc2)nc1OCc1ccccc1 (centres undefined) | 10µM* | 11% | 0% | 8%
C/C(=N\Nc1nc2ccccc2s1)c1ccc(Br)s1 | 10µM* | 13% | / | ?
CC(C)c1nc(N2CCN(C(=O)c3ccccc3)CC2)c(C#N)c2c1COC(C)(C)C2 | -6% | 6% | 28µM* | 0%
c1ccc(CN2CCN(c3nc(N4CCOCC4)c4ccccc4n3)CC2)cc1 | ? | 15% | -26% | 1%
COc1cc(C(=O)Nc2nc3ccc(S(=O)(=O)N4CCOCC4)cc3s2)cc(OC)c1OC | -8% | 4% | -11% | 0%
CN(C)c1nc(NCc2ccccc2)nc(N/N=C/c2ccc3c(c2)OCO3)n1 | 10µM* | 1% | -2% | ?
CCN(CCCNC(=O)c1cc2c(=O)[nH]c3ccc(C)cc3c2s1)Cc1ccccc1 | ? | / | 14µM* | ?
Cc1ccc(-n2cc(C(=O)OCc3ccc(F)c(F)c3)c3ccccc3c2=O)cc1 | 1% | / | -6% | -6%
Oc1cccc(/C=N/c2c(-c3ccco3)nc3ccccn23)c1 | 5% | -2% | 28µM* | 6%
O=C(NC1CCCC1)c1cc(-c2ccccc2)nc2ccccc12 | ? | 5% | 0% | -6%
CC(NC(=O)Cn1c(-c2cccs2)cc2cc(F)ccc21)c1ccccc1 (centres undefined) | 17% | / | 28µM* | 6%
CCOC(=O)Cc1csc(NC(=O)c2cc(C)c(C)s2)n1 | ? | 1% | 28µM* | -2%
Cc1onc(-c2ccc(Cl)cc2)c1-c1ccnc(SCC(=O)Nc2cc(Cl)cc(Cl)c2)n1 | 3.5µM* | 2% | / | -18%
COc1cc(-c2nc3ncccn3c2Nc2ccc(C)cc2C)ccc1O | -24% | / | -4% | -19%
COC(=O)CN(c1ccccn1)S(=O)(=O)c1ccccc1 | 7% | -1% | 11µM* | 18%
Cc1ccc(/C=C/c2ccc(=O)n(Cc3ccc(F)cc3)n2)cc1 | ? | 5% | / | 2%
CC(C)c1ccc(/C=C/C(=O)NC(=S)Nc2ccc(CN3CCOCC3)cc2)cc1 | ? | -1% | / | 10µM*
Cc1nc2ccc([N+](=O)[O-])cc2c(=O)n1Cc1ccc(Cl)cc1 | 12% | -3% | 1% | 9%
COC(=O)c1ccc(NC(=O)c2ccccc2OCC(=O)Nc2ccc(Br)cc2)cc1 | / | / | 4% | /
CC1CC(C)CN(C(=O)c2ccc3c(c2)N(Cc2ccccc2)CCS3)C1 (centres undefined) | 11µM* | 19% | 4% | -16%
Cc1ccc(C(=O)OCC(=O)NCc2cccc(Cl)c2)cc1S(=O)(=O)N1CCCCC1 | 5µM* | 7% | -1% | 2%
SMILES | GLP-1R inv ag | GLP-1R agonist | ClpP mod | GLP1R cytotox
Cc1cc2n(n1)C(c1ccco1)Nc1ccccc1-2 (centres undefined) | 0% | 7% | ? | -19%
O=C(CSCc1ccccc1Cl)Nc1c[nH]c(=O)[nH]c1=O | 18% | -1% | 28µM* | 17%
COc1ccc2cc(C#N)c(NC(C)C)nc2c1 | 3% | 0% | 22µM* | 16%
CC(=O)c1ccc(NC(=O)C2CCCN(S(=O)(=O)c3ccc4c(c3)CCCN4C(C)=O)C2)cc1 (centres undefined) | 11% | / | 0% | 0%
O=Cc1ccc(N2N=C(c3ccccc3)CC2c2ccccc2)cc1 (centres undefined) | ? | 11% | 4% | 335%
CC(=O)Nc1cc(C(=O)NCc2ccc(C)cc2)ccc1S(=O)(=O)c1ccc(Cl)cc1 | -22% | 4% | -4% | 2%
Cc1ccccc1-n1c(SCC(=O)Nc2ccc(Cl)cc2F)nnc1-c1cc2occc2n1C | 2% | / | -6% | -7%
Cc1ccc(Nc2cc(C(=O)NCc3cccs3)c3ccccc3n2)c(C)c1 | 2µM* | / | 5% | -10%
O=C(CCl)Nc1cccc(S(=O)(=O)NC2=NCCCCC2)c1 | ? | -4% | -2% | 11µM*
C/C(=N\NC(=O)c1nnn(-c2nonc2N)c1-c1cccs1)c1ccc(O)cc1 | 7.9µM* | -2% | 15% | -21%
CCn1c2ccccc2c2cc(/C=C3/C=Cc4ccccc43)ccc21 | / | / | -2% | /
COC(=O)Nc1ccc(S(=O)(=O)N2CCC(C(=O)N(C)C3CCCCC3)CC2)cc1 | -6%[0.307 µM] | -5% | 13µM* | -2%[0.307 µM]
Cc1cccc(Oc2nc(-c3ccccc3)cc(C)c2S(C)(=O)=O)c1C | ? | 6% | ? | 17%
Cc1ccc(C)c(NC(=O)Cn2c(=O)n(Cc3cccs3)c(=O)c3cccnc32)c1 | 9% | / | ? | -7%
CSC(=S)N/N=C/c1ccc(Br)cc1 | ? | -6% | 0% | 11µM*
CCN1C(=O)C(CC(=O)Nc2ccc(Br)cc2)N(CCCc2ccccc2)C1=S (centres undefined) | 2µM* | -10% | -2% | ?
CCOC(=O)c1cc(-c2ccc(F)cc2)n(CCC(=O)NC2CCN(Cc3ccccc3)CC2)c1C | 7.9µM* | 14% | -3% | ?
CCCC[C@@H](CC)COC(=O)C[C@H](C(=O)OC[C@H](CC)CCCC)S(=O)(=O)O | / | -1% | / | /
COc1ccc(-c2[nH]c(-c3cccc(OC)c3)nc2SCC(=O)NC2CCCC2)cc1 | ? | 6% | 25µM*! | -15%
O=C(c1ccccc1)N1N=C(c2ccc(F)cc2)CC1c1ccc(F)cc1 (centres undefined) | 10µM* | 23% | / | -3%
Cc1ccc(CNC(=O)C2CCC(CNS(=O)(=O)c3ccc(C)cc3)CC2)cc1 (centres undefined) | 10% | / | -1% | 1%
CCCCCN1CSC(=S)N(Cc2ccccc2)C1 | 13µM* | 0% | 0% | ?
COc1ccc(CNC(=O)C2(c3ccc(Cl)cc3)CC2)cc1 | 10µM* | 32% | / | 5%
CCOCCc1nnc(NC(=O)C(=O)c2cc(C)n(-c3ccc(C)cc3C)c2C)s1 | ? | / | 0% | -21%
CCOC(=O)N1CCc2c(sc(NCc3cccc(F)c3)c2C(=O)Nc2ccc(OCC)cc2)C1 | -22% | / | -5% | -1%
SMILES | GLP-1R inv ag | GLP-1R agonist | ClpP mod | GLP1R cytotox
CCN(CC)c1ccc(CNc2nc3ccccc3n2CCN2CCCCC2)cc1 | ? | 16% | / | ?
CCOC(=O)c1ccccc1NC(=O)Cn1c(=O)n(CCC(=O)NCc2ccccc2OC)c(=O)c2ccccc21 | 9% | -4% | -2% | -6%
CC(C)(NS(=O)(=O)OCC(Cl)(Cl)Cl)c1ccccc1 | ? | 1% | 0% | 8%
COc1ccc(CC(=O)Nc2ccccc2C(C)=O)cc1S(=O)(=O)N1CCOCC1 | 6% | 2% | 35µM* | 10%
Cc1ccc(CCNC(=O)c2cc3ccccn3n2)cc1 | 6% | / | -5% | -3%
Cc1ccc(CNC(=O)c2nn(-c3ccc(Cl)cc3)nc2CO)cc1 | 15% | / | 25µM* | 10%

Screens deposited in PubChem by National Center for Advancing Translational Sciences (NCATS).
